Measurements from PubChem BioAssay AID504882 (Broad Institute, 2011).
The campaign covered roughly 1,200 compounds. About 290 (24%) were called active. Not shown: some 9% with an inconclusive outcome. No rule for the calls is given here. These entries were drawn from the full list. Measured potencies and affinities stand elsewhere.

Test: cytotoxicity in EBV lymphoblastoid cells, dose response, cytotoxicity control, cell-based, plate reader, cherry-picks, set 2 (AID 504882)
Conditions: EBV lymphoblastoid cells (LCL) viability; series mostly up to 19.5 µM
In the case of `CN(C)c1cccc(C(=O)N/N=C/c2ccccc2F)c1`, the outcome is reported as “inactive”.
For `Cn1ncc(Cl)c1C(=O)NC1CCCC1`, the outcome was “inactive”.
In the case of `CCN(CC)c1ccc(NC(=O)c2cccc(F)c2)c(C)c1`, the outcome is reported as “inactive”.
With `COCCn1c(SCC(=O)N2CCc3ccccc32)nc2c(c1=O)SC(C)C2` (stereo unspecified) the outcome was “inactive”.
In the case of `Cc1cc(C)n(C2CCCCC2OC(=O)c2ccccc2F)n1` (stereo unspecified), the outcome is reported as “inactive”.
In the case of `O=C(c1ccc(Cl)cc1)N1CCN(CCOc2ccccc2)CC1`, the outcome is reported as “inactive”.
With `CNC(=S)N1N=C(c2cccs2)CC1c1ccc(F)cc1` (stereo unspecified) the outcome was “inactive”.
With `O=C1OCCC1Sc1nnc(-c2ccc(Cl)cc2Cl)o1` (stereo unspecified) the outcome was “inactive”.
For `CCCC(=O)C1=C(O)C(C(=O)OC)C(C)(C)CC1=Nc1ccncc1` (stereo unspecified), the outcome was “inactive”.
For `Cc1cc(C(=O)COC(=O)c2ccc[nH]c2=O)c(C)n1-c1ccccc1`, the outcome was “inactive”.
In the case of `COc1ccc(S(=O)(=O)N2CCOCC2)cc1NC(=O)COC(=O)CCS(=O)(=O)c1ccc(C)cc1`, the outcome is reported as “inactive”.
For `O=C(O)CCc1nc(-c2ccc(Cl)cc2)no1`, the outcome was “inactive”.
For `NC(=O)c1sc2nc3c(c(-c4cccs4)c2c1N)CCCCC3`, the outcome was “inactive”.
In the case of `O=C1CC(c2cccs2)Cc2nc(NC(=O)C3CC3)ncc21` (stereo unspecified), the outcome is reported as “inactive”.
For `O=C(Nc1ccc(Br)cc1)C1CC(O)CN1C(=O)OCc1ccccc1` (stereo unspecified), the outcome was “inactive”.
With `CC(CN1CCCCC1)OC(=O)c1ccc2c(c1)OCO2` (stereo unspecified) the outcome was “inactive”.
For `COC(=O)C1=C(C(=O)c2ccccc2)C(c2ccccc2)n2nnnc2N1` (stereo unspecified), the outcome was “inactive”.
In the case of `Cc1ccc(NC(=O)/C=N/OCC(=O)NCc2ccccc2Cl)cc1`, the outcome is reported as “inactive”.
For `Cc1cc(N)nc(=O)n1C1CC(O)C(CO)O1` (stereo unspecified), the outcome was “inactive”.
For `CCOC(=O)/C=C(\C)Sc1cc(=O)oc2ccccc12`, the outcome was “inactive”.
For `COc1ccc(S(=O)(=O)N2CCCCCC2)cc1C(=O)OCc1cccc(OC)c1OC`, the outcome was “inactive”.
For `CCCNC(=O)N1CCN(S(=O)(=O)c2ccc(C)c(C)c2)CC1`, the outcome was “inactive”.
In the case of `Cc1ccc(-n2nc(C(=O)NCc3ccc(C)o3)c3c4ccccc4n(C)c3c2=O)cc1`, the outcome is reported as “inactive”.
With `COc1ccc(OC)c(CCNC(=O)CCn2nc(C)c3c(C)n(-c4ccccc4)nc3c2=O)c1` the outcome was “inactive”.
With `Cn1cc(CC(=O)NCCCN2CCCC2)c2ccccc21` the outcome was “inactive”.
In the case of `CCOC(=O)N1CCC(NC(=O)C2CCCN(Cc3nc(-c4cccc(Cl)c4)oc3C)C2)CC1` (stereo unspecified), the outcome is reported as “inactive”.
With `O=C(CN1C(=O)c2ccccc2S1(=O)=O)c1ccccc1` the outcome was “inactive”.
With `NC(=O)OCC(COC(N)=O)c1ccccc1` the outcome was “inactive”.
In the case of `COc1ccc(-n2cnc3c(cnn3CCC#N)c2=N)cc1`, the outcome is reported as “inactive”.
In the case of `O=C(NC1CCCCC1)N1CCN(c2ccc([N+](=O)[O-])cc2)CC1`, the outcome is reported as “inactive”.
With `COc1ccc(CCNC(=O)c2nnn(-c3ccc4c(c3)OCCO4)c2N)cc1OC` the outcome was “inactive”.
In the case of `Cc1ccccc1-n1nc(C)c2cc(C(=O)NC3CC3)sc21`, the outcome is reported as “inactive”.
For `CC1CCN(CCOc2ccc(C(=O)c3ccccc3)cc2)CC1`, the outcome was “inactive”.
With `O=C(Cn1ccc(C(F)(F)F)n1)Nc1cccc(S(=O)(=O)N2CCCCC2)c1` the outcome was “inactive”.
For `O=C1C2CCCN2c2ccc(S(=O)(=O)N3CCOCC3)cc2N1Cc1ccccc1F` (stereo unspecified), the outcome was “inactive”.
With `Cn1c(CC(=O)Nc2ccc(F)cc2)nnc1SCC(=O)Nc1nncs1` the outcome was “inactive”.
In the case of `Cc1ccccc1N(C(=O)c1snc(C(N)=O)c1N)C(C(=O)NC1CCCCC1)c1ccc(O)cc1` (stereo unspecified), the outcome is reported as “inactive”.
With `N#CCN(N=Nc1ccccc1)c1ccccc1` the outcome was “inactive”.
In the case of `COC(=O)c1ccc(/C=C(/NC(=O)c2ccccc2)C(=O)N2CCOCC2)cc1`, the outcome is reported as “inactive”.
With `Cc1cc(/C=C2\Cc3ccccc3C2=O)c(C)n1-c1ccccc1` the outcome was “inactive”.
With `Cc1ccc(CCNC(=O)CCc2nc3ccccc3[nH]2)cc1` the outcome was “inactive”.
With `CC(=O)Nc1ccc(OCC(O)CNC(C)C)cc1` (stereo unspecified) the outcome was “inactive”.
For `CC1=C(C)C(OCCCl)N(c2cc(O)c(Cl)cc2F)C1=O` (stereo unspecified), the outcome was “inactive”.
With `O=C(O)c1cccc(NC(=O)c2cn(-c3ccccc3)nc2-c2ccc(F)cc2)c1` the outcome was “inactive”.
In the case of `C/C(=N/NC(=O)c1cc(C2CC2)[nH]n1)c1cccs1`, the outcome is reported as “inactive”.
In the case of `N/C(=N\OC(=O)c1cccc(Br)c1)c1ccccn1`, the outcome is reported as “inactive”.
For `Cc1cc(C(=O)CSc2nnc(-c3cccs3)o2)c(C)n1-c1ccccc1`, the outcome was “inactive”.
For `CN(Cc1ccc(F)cc1)C(=O)CN1CCN(S(=O)(=O)c2ccc3c(c2)OCCCO3)CC1`, the outcome was “inactive”.
For `COc1cc(N(C)C)c([N+](=O)[O-])cc1C(=O)N1CCN(Cc2ccccc2)CC1`, the outcome was “inactive”.
For `COc1ccc(CCNC(=O)CSc2ccsc2[N+](=O)[O-])cc1OC`, the outcome was “inactive”.
In the case of `CCOc1ccc(NC(=O)Cn2cc(C(=O)CC)c3ccccc32)cc1`, the outcome is reported as “inactive”.
In the case of `O=C(NC(Cc1c[nH]c2ccccc12)C(=O)Nc1ccc(F)c([N+](=O)[O-])c1)c1cccs1` (stereo unspecified), the outcome is reported as “inactive”.
In the case of `COc1ccc(/C=N/Nc2cc(OC)ncn2)cc1`, the outcome is reported as “inactive”.
With `Cc1ccc(C)c(S(=O)(=O)N2CCN(CC(=O)N3CCc4ccccc4C3)CC2)c1` the outcome was “inactive”.
For `Cc1ccc(NC(=S)Nc2cccc(S(=O)(=O)Nc3c(C)n(C)n(-c4ccccc4)c3=O)c2)cc1`, the outcome was “inactive”.
For `O=C1N[C@@H](Cc2c[nH]c3ccccc23)COC(=O)[C@H](Cc2ccc(F)cc2)C/C=C\C[C@H]1CC(=O)N(CCO)Cc1ccccc1`, the outcome was “inactive”.
For `O=C(Nc1ccc(CN2CCOCC2)cc1)c1cc2ccccn2n1`, the outcome was “inactive”.
For `O=C(Nc1ccc(N2CCOCC2)cc1)c1cnccn1`, the outcome was “inactive”.
For `CSc1nc(N)nc(SCC(=O)C23CC4CC(CC(C4)C2)C3)c1C#N`, the outcome was “inactive”.
With `COc1ccc(C2CC(C(F)(F)F)n3ncc(C(=O)NCc4cccnc4)c3N2)cc1OC` (stereo unspecified) the outcome was “inactive”.
In the case of `O=C(CN1C(=O)c2ccccc2C1=O)NNC1=NS(=O)(=O)c2ccccc21`, the outcome is reported as “inactive”.
For `CCOc1cccc(CNc2nnnn2C)c1`, the outcome was “inactive”.
In the case of `COc1ccc(/C=C/c2nc3ccccc3c(=O)o2)cc1`, the outcome is reported as “inactive”.
In the case of `CCCC(=O)NCCCc1nc2ccccc2n1C`, the outcome is reported as “inactive”.
With `Nc1nc2ccccc2n1C(=O)c1ccccc1` the outcome was “inactive”.
For `CC(C)(C)n1nc(-c2ccc(Cl)cc2)c2c(N)ncnc21`, the outcome was “inactive”.
For `O=C(CCNc1cccc(F)c1)c1cc2ccccc2o1`, the outcome was “inactive”.
In the case of `CCc1cc(=O)oc2c(CNCc3c(F)cccc3Cl)c(O)ccc12`, the outcome is reported as “inactive”.
In the case of `Cc1cc(N2CCCC2=O)cc(C)c1S(=O)(=O)Nc1c(C)nn(C)c1C`, the outcome is reported as “inactive”.
In the case of `O=C(C=C1SCCS1)/C=C/c1ccco1`, the outcome is reported as “inactive”.
For `CC(C)(C)c1ccc(C(=O)Nc2nnc(SCC(=O)NCC3CCCO3)s2)cc1` (stereo unspecified), the outcome was “inactive”.
For `Cc1cc(NC(=O)CSc2ccnc(=O)[nH]2)no1`, the outcome was “inactive”.
With `CC(C)Cc1ccc([C@H](C)C(=O)O)cc1` the outcome was “inactive”.
In the case of `CS(=O)(=O)N(CC(=O)Nc1ccc(F)cc1F)C1CCCCC1`, the outcome is reported as “inactive”.
For `O=C1CCC(C(=O)N2CCCCCC2)CN1CCc1ccc(Cl)cc1` (stereo unspecified), the outcome was “inactive”.
With `S=C1SCN(Cc2ccccc2)CN1Cc1ccco1` the outcome was “inactive”.
For `O=C1/C(=C/c2cccnc2)SC(=S)N1Cc1ccco1`, the outcome was “inactive”.
For `CC(C)NC(=O)N(C)C[C@H]1Oc2c(NC(=O)Nc3ccc4c(c3)OCO4)cccc2C(=O)N([C@H](C)CO)C[C@@H]1C`, the outcome was “inactive”.
With `O=C1CCCN2N=C(SCC(=O)Nc3ccc(Br)cc3)SC2=N1` the outcome was “inactive”.
With `COc1ccc(S(=O)(=O)NCCc2csc(-c3cccnc3)n2)cc1` the outcome was “inactive”.
With `CC1Cc2ccccc2N1c1ncnc(N)c1[N+](=O)[O-]` (stereo unspecified) the outcome was “inactive”.
With `CC(=O)Nc1ccc(NC(=O)C(c2ccccc2)c2ccccc2)cc1` the outcome was “inactive”.
In the case of `O=C(Cc1ccc(Cl)cc1)NCC(=O)N1CCCCC1`, the outcome is reported as “inactive”.
For `CCOC(=O)c1cn2nc(N3CCCC3)ccc2n1`, the outcome was “inactive”.
For `COc1cc(/C=N/NC(=O)c2cc(C34CC5CC(CC(C5)C3)C4)[nH]n2)ccc1O`, the outcome was “inactive”.
In the case of `COc1cc2cc(C(=O)Nc3ccc4c(c3)OCCO4)[nH]c2cc1OC`, the outcome is reported as “inactive”.
With `O=C(Nc1cc(S(=O)(=O)N2CCOCC2)ccc1Cl)c1ccncc1` the outcome was “inactive”.
In the case of `COC(=O)[C@H](C)[C@H]1C[C@]1(C)[C@H](NC(=O)OCc1ccccc1)c1ccccc1`, the outcome is reported as “inactive”.
For `COc1ccccc1N1CCN(CCCNC(=O)C2CCCN(c3ncnc4c3nc3n4CCCCC3)C2)CC1` (stereo unspecified), the outcome was “inactive”.
For `Cc1ccsc1/C=N/NC(=O)c1ccc2c(c1)OCCO2`, the outcome was “inactive”.
For `CCOC(=O)c1sc(NC(=O)CNCc2ccccn2)c(C(=O)OCC)c1C`, the outcome was “inactive”.
With `CC(=O)c1c(C)[nH]c(C(=O)Nc2ccc(C)cn2)c1C` the outcome was “inactive”.
In the case of `Cc1cccn2c(=O)c(C=NCCO)c(NCc3ccco3)nc12`, the outcome is reported as “inactive”.
For `Clc1ccccc1C1=Nn2c(nnc2-c2ccncc2)SC1`, the outcome was “inactive”.
In the case of `Cc1ccc(C(=O)Nc2cccc(C(F)(F)F)c2)cc1Nc1ncnc2nc[nH]c12`, the outcome is reported as “inactive”.
In the case of `c1cncc(CNc2ncnc3ccc(-c4ccoc4)cc23)c1`, the outcome is reported as “inactive”.
In the case of `Cc1sc2ncn(CC(=O)N3CCC(C(N)=O)CC3)c(=O)c2c1S(=O)(=O)N1CCOCC1`, the outcome is reported as “inactive”.
In the case of `Cc1ccc(N2CCN(C3=NC(=O)/C(=C\c4cn[nH]c4-c4ccccc4)S3)CC2)cc1`, the outcome is reported as “inactive”.
In the case of `CC1CCN(C(=O)/C(=C\c2cccs2)NC(=O)c2ccccc2)CC1`, the outcome is reported as “inactive”.
For `C=CCN(c1ccc(C(=O)Nc2ccc3c(c2)n(C)c(=O)n3C)cc1)S(C)(=O)=O`, the outcome was “inactive”.
For `COC(=O)c1cccc(COC(=O)c2ccccc2NC(=O)c2ccco2)c1`, the outcome was “inactive”.
For `C[C@]12CC[C@@H]3c4ccc(OS(=O)(=O)O)cc4CC[C@H]3[C@@H]1CCC2=O`, the outcome was “inactive”.
For `COc1ccccc1C(=O)NC(=O)CSc1nnc(N)s1`, the outcome was “inactive”.
In the case of `c1csc(CNc2ncnc3ccc(-c4ccoc4)cc23)c1`, the outcome is reported as “inactive”.
For `COc1ccc(C(=O)CSc2nnc(Cc3ccccc3)o2)cc1`, the outcome was “inactive”.
For `CC[C@H]1OC(=O)[C@H](C)[C@@H](O[C@H]2C[C@@](C)(OC)[C@@H](O)[C@H](C)O2)[C@H](C)[C@@H](O[C@@H]2O[C@H](C)C[C@H](N(C)C)[C@H]2O)[C@](C)(O)C[C@@H](C)C(=NOCOCCOC)[C@H](C)[C@@H](O)[C@]1(C)O`, the outcome was “inactive”.
